In PubChem BioAssay AID504466 (National Center for Advancing Translational Sciences (NCATS), 2011):
Screen size: about 330,000 compounds; about 4,200 (1.3%) were called active. Not shown: some 6% with an inconclusive outcome. Only a selection was taken, and actives are over-represented in it overall. Values without a mark were called inactive. Calls come from the whole dose curve; as a rule, active = well fitted activation curve with a large enough effect; inconclusive = small, poorly fitted or top-dose-only effect; inactive = no such curve, though single readings can be large or run the other way.

Assay: qHTS screen for small molecules that induce genotoxicity in human embryonic kidney (HEK293T) cells expressing luciferase-tagged ELG1; note: nearly all actives have a fitted effect of over 60% in size; for activity change, positive = activation: % of control where 0% means no effect
Conditions: HEK293T ELG1-luciferase reporter, luminescence, 16 h; series mostly up to 46 µM; activity change, positive = activation: at the top concentration
Summary of the method: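 16 hr compound incubation (37 °C, 5% CO2) of HEK293T cells carrying luciferase-tagged ELG1; luciferase then measured by ONE-Glo luminescence after 30 min at RT.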
Potency is the fitted concentration of half-maximal effect.

SMILES | activity change, positive = activation [%] | Potency
Cc1c(C(=O)Nc2ccccn2)oc2ccc(Br)cc12 |  | 9.2 µM (active)
Cc1ccc(S(=O)(=O)N2CCN(C(=O)CN3C(=O)NC(C)(c4ccc(Cl)cc4)C3=O)CC2)c(C)c1 (configuration not stated) | -3.81 | 
Cc1ccccc1Nc1nc(N)nc(CSc2ccccc2)n1 |  | 9.2 µM (active)
CCOC(=O)C1CCN(CC(=O)Nc2ccc(OC)c(S(=O)(=O)N3CCCCC3)c2)CC1 | -1.03 | 
CN(c1ccccc1)S(=O)(=O)c1ccc(C(=O)NCCc2ccccc2)cc1 | 13.5 | 
Cc1ccoc1C(=O)Nc1cccc(Oc2ccccc2)c1 |  | 9.2 µM (active)
Cn1cncc1C#Cc1c(-c2ccsc2)sc2ccccc12 | -2.38 | 
CCc1c(C)nc2cc(-c3cccs3)[nH]n2c1=O |  | 20.6 µM (active)
CN(C(=O)COC(=O)c1cc(=O)[nH]c2ccccc12)C1CCCCC1 | 18.4 | 
N#Cc1cc([N+](=O)[O-])ccc1NC(=O)COC(=O)c1cnccn1 | -4.95 | 
COCCOC(=O)c1[nH]c2c(c1C)C(=O)CC(c1ccc(OC)cc1)C2 (configuration not stated) | -0.128 | 
COc1ccc2c(c1OC)C(=O)c1ccccc1C2=O |  | 5.17 µM (active)
Cc1ccnc(NC(=O)c2ccco2)n1 | 4.05 | 
COc1ccccc1CSc1ncc(-c2ccc([N+](=O)[O-])cc2)[nH]1 | -0.532 | 
COc1ccc(S(=O)(=O)N2CCN(CC(=O)N3CCOCC3)CC2)cc1OC | 0.561 | 
C/C(=N\NC(=O)OC(C)(C)C)c1ccc[nH]1 |  | 14.6 µM (active)

SMILES | activity change, positive = activation [%] | Potency
NC[C@H](Cc1ccccc1)NCCc1cc(C(F)(F)F)cc(C(F)(F)F)c1 | 0.0851 | 
CN(CC(=O)NCCc1ccc(S(N)(=O)=O)cc1)CC(=O)Nc1ccc(F)c(F)c1F | -0.661 | 
CC[C@]1(C(=O)OC)[C@H]2C(=O)N(Cc3ccccc3)C(=O)[C@H]2[C@H]2CN=C(SCc3ccc(Cl)cc3)N21 | -5.96 | 
Cc1ccc(S(=O)(=O)N2CCN(C(=O)Cn3c(=O)cnc4ccccc43)CC2)c(C)c1 | -6.79 | 
COc1ccccc1NC(=O)C1=C(C)NC(=O)NC1c1ccc(C)s1 (configuration not stated) | 5.02 | 
COc1ccc(NC(=O)COC(=O)c2n[nH]c3ccccc23)c(OC)c1 | -1.81 | 
Cc1ccc(-n2nc3ccc(NC(=O)/C=C/c4ccco4)cc3n2)cc1C | 19.8 | 
COc1ccccc1-c1nnc2n1N=C(c1ccc(OC(F)F)c(OCC3CC3)c1)CS2 | 7.86 | 
COc1ccc(-n2ncc3c(SCC(=O)NNC(C)=O)ncnc32)cc1 | 15.2 | 
O=C(CCNC(=O)c1ccccc1Cl)NCc1ccco1 | 0.628 | 
Cc1ccc2nc(NC3=NCN(CCc4ccccc4)CN3)nc(C)c2c1 | -4.53 | 
CC(=O)C(CC(=O)N1CCCC1)C(=O)Nc1ccc(Cl)cc1 (configuration not stated) | 2.38 | 
c1ccc(CCN2CN=C(Nc3nc4ccccc4o3)NC2)cc1 |  | 18.4 µM (active)
Cc1ccccc1N1CCN(CCCOc2ccc3c(C)cc(=O)oc3c2)CC1 | 0.148 | 
c1coc(CNc2ncnc3ccccc23)c1 | -10.6 | 
COc1cc(/C=C/C(=O)OCC(=O)NCCCc2ccccc2)ccc1O | 5.01 | 
